Assay results published in PubChem BioAssay (NCATS).
Inconclusive results are not listed. Active and inactive are the calls of the source. Unless noted, calls follow the shape of the dose curve; as a rule, active = well fitted curve in the direction sought with a large enough effect; inconclusive = small, poorly fitted or top-dose-only effect, or another doubt; inactive = no such curve, though single readings can be large; an effect the other way counts as inactive or inconclusive.

How the values were obtained:
[1] = P-glycoprotein substrates identified in KB-8-5-11 adenocarcinoma cell line, qHTS therapeutic library screen (AID 1346987); also: nearly all actives have a fitted effect of over 65% in size; also: potency is read from the fitted curve at half-maximal effect
In short: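 KB-8-5-11, a colchicine-selected P-gp-overexpressing KB-3-1 subline, was grown without colchicine for the assay. Cells were seeded at 500 cells/well, dosed in concentration-response and incubated 72 h at 37 degree C, 5% CO2. Viability was read by CellTiter-Glo luminescence.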

[2] = target: Cytochrome P450 2D6 (Homo sapiens) (UniProt P10635); experiment: Cytochrome P450 family 2 subfamily D member 6 (CYP2D6) small molecule antagonists: luciferase biochemical (cell-free) qHTS assay (AID 1645840; active = well fitted curve in the direction sought with a large enough effect in the repeat runs; an effect the other way counts as inactive or inconclusive; also: nearly all actives have a fitted effect of over 55% in size; also: potency is read from the fitted curve at half-maximal effect)
In short: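 P450-Glo luminescent screen: recombinant CYP2D6 enzyme–proluciferin substrate mix preincubated with compound 10 min at room temperature, then NADPH regeneration added for 1 h at room temperature. Detection reagent added for 20 min; luciferin light read as relative luminescence units.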

[3] = target: Cytochrome P450 2C9 (Homo sapiens) (UniProt P11712); experiment: Cytochrome P450 family 2 subfamily C member 9 (CYP2C9) small molecule antagonists: luciferase biochemical (cell-free) qHTS assay (AID 1645842; active = well fitted curve in the direction sought with a large enough effect in the repeat runs; an effect the other way counts as inactive or inconclusive; also: nearly all actives have a fitted effect of over 55% in size; also: potency is read from the fitted curve at half-maximal effect; as to activity change, negative = inhibition: % is scaled to controls: 0 for no effect and ±100 for the full control effect)
In short: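 Luminescence, after 20 min with luciferin detection reagent, reflected CYP2C9 turnover during a 1 h NADPH-driven reaction at 37C. Enzyme-substrate mix contained 0.4% bovine serum albumin and was preincubated with compound 10 min at room temperature.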

[4] = test system: HaCat; experiment: Cytotoxic Profiling of Annotated Libraries Using Quantitative High-Throughput Screening (AID 1296008); details: Five cell lines viability, CellTiter-Glo ATP luminescence, 48-72 h; max response: stronger effect = lower value; also: nearly all actives have a fitted effect of over 60% in size; also: potency is read from the fitted curve at half-maximal effect; as to max response: % is scaled to controls: 0 for no effect and ±100 for the full control effect
In short: (§1)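 Cytotoxicity was measured as CellTiter-Glo ATP luminescence, read after 10 min at room temperature. Compound treatment of the cells lasted 48 or 72 hr at 37 degrees Celsius in a qHTS format.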

[5] = test system: KB-3-1; experiment: as above; details: Five cell lines viability, CellTiter-Glo ATP luminescence, 48-72 h; max response: stronger effect = lower value
In short: as §1

[6] = test system: HeLa; experiment: Primary qHTS to identify gynecologic anti-cancer compounds using libraries of approved drugs and bioactive compounds (AID 1345084); details: Gynecologic cancer cell panel viability, ATPlite luminescence, 48 h; series mostly up to 57.5 µM; also: nearly all actives have a fitted effect of over 55% in size; also: potency is read from the fitted curve at half-maximal effect
In short: (§2)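 Five-point cytotoxicity, 48 h drug exposure at 37 C, 5% CO2, on cells seeded 16 h beforehand. ATP content read by ATPlite luminescence.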

[7] = test system: SKOV3; experiment: as above; details: Gynecologic cancer cell panel viability, ATPlite luminescence, 48 h; series mostly up to 57.5 µM
In short: as §2

[8] = test system: Zika virus NS2B-NS3 protease (unlinked complex); experiment: Primary screen GU Rhodamine qHTS for Zika virus inhibitors: Unlinked NS2B-NS3 protease assay (AID 1347159); also: % is scaled to controls: 0 for no effect and ±100 for the full control effect; nearly all actives have a fitted effect of over 60% in size
In short: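 Noncovalent NS2B hydrophilic domain–NS3 protease domain complex (25 nM) preincubated 15 min at room temperature with compounds (up to 114 microM) in 10 mM Tris-HCl pH 8.0, 0.01% Tween 20; 1.5 microM Rhodamine110 substrate added, fluorescence change over 15 min fitted to Hill equation.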

[9] = test system: HACAT; experiment: qHTS assay to identify novel small-molecules to repurpose for Merkel cell carcinoma treatment (AID 1296009); details: MCC and control cell lines, CellTiter-Glo viability, 72 h; at 44.8 µM (top of the series) unless noted; also: nearly all actives have a fitted effect of over 60% in size
In short: (§3)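 72 hr, 37 degree celsius; NPC 8-pt / MIPE 11-pt dose response; compound pinned in DMSO; CellTiter-Glo, 10 min RT, luminescence; normalized to no-cell and DMSO controls.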

[10] = P-glycoprotein substrates identified in KB-3-1 adenocarcinoma cell line, qHTS therapeutic library screen (AID 1346986); also: nearly all actives have a fitted effect of over 60% in size
In short: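 Cells seeded 500/well in DMEM/10% FCS; compounds pinned in dose-response; 72 h incubation; CellTiter-Glo added, 5 min, luminescence. KB-8-5-11 run ±tariquidar to test reversal of P-gp resistance.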

[11] = Primary qHTS for inhibitors of nuclear receptor binding SET domain protein 2 (NSD2) in an isogenic RCH-ACV NSD2 p.E1099K mutant (9B) (AID 1645876); also: nearly all actives have a fitted effect of over 70% in size; also: potency is read from the fitted curve at half-maximal effect
[12] = Primary qHTS for inhibitors of nuclear receptor binding SET domain protein 2 (NSD2) in an RCH-ACV wild type WT cells (2C) (AID 1645877); also: nearly all actives have a fitted effect of over 70% in size; also: potency is read from the fitted curve at half-maximal effect
[13] = target: Catechol O-methyltransferase (Homo sapiens) (UniProt P21964); experiment: Confirmatory Screen for Target Class Profiling of Small Molecule Inhibitors of Methyltransferases (AID 1745852); details: MTase-Glo luminescence, SAH detection, recombinant enzyme; measured here: COMT max response; stronger effect = lower value; as to activity change, negative = inhibition: % is scaled to controls: 0 for no effect and ±100 for the full control effect
[14] = target: Guanidinoacetate N-methyltransferase (Homo sapiens) (UniProt Q14353); experiment: as above; details: activity change, negative = inhibition: at 57.3 µM (top of the series) unless noted
[15] = target: Nicotinamide N-methyltransferase (Homo sapiens) (UniProt P40261); experiment: as above; details: MTase-Glo luminescence, SAH detection, recombinant enzyme; measured here: NNMT max response; stronger effect = lower value
[16] = target: Phenylethanolamine N-methyltransferase (Homo sapiens) (UniProt P11086); experiment: as above; details: MTase-Glo luminescence, SAH detection, recombinant enzyme; measured here: PNMT max response; stronger effect = lower value
[17] = test system: CRL-7250; experiment: qHTS assay to identify novel small-molecules to repurpose for Merkel cell carcinoma treatment (AID 1296009); details: MCC and control cell lines, CellTiter-Glo viability, 72 h; series mostly up to 92 µM; also: nearly all actives have a fitted effect of over 60% in size
In short: as §3

[18] = test system: HEK293; experiment: Cytotoxic Profiling of Annotated Libraries Using Quantitative High-Throughput Screening (AID 1296008); details: Five cell lines viability, CellTiter-Glo ATP luminescence, 48-72 h; max response: stronger effect = lower value; also: nearly all actives have a fitted effect of over 60% in size; also: potency is read from the fitted curve at half-maximal effect; as to max response: % is scaled to controls: 0 for no effect and ±100 for the full control effect
In short: as §1

[19] = test system: NIH3T3; experiment: qHTS assay to identify novel small-molecules to repurpose for Merkel cell carcinoma treatment (AID 1296009); details: MCC and control cell lines, CellTiter-Glo viability, 72 h; at 44.8 µM (top of the series) unless noted; also: nearly all actives have a fitted effect of over 60% in size
In short: as §3

Cytochrome P450 2C9 (Homo sapiens), sequence (P11712 whole entry, looked up): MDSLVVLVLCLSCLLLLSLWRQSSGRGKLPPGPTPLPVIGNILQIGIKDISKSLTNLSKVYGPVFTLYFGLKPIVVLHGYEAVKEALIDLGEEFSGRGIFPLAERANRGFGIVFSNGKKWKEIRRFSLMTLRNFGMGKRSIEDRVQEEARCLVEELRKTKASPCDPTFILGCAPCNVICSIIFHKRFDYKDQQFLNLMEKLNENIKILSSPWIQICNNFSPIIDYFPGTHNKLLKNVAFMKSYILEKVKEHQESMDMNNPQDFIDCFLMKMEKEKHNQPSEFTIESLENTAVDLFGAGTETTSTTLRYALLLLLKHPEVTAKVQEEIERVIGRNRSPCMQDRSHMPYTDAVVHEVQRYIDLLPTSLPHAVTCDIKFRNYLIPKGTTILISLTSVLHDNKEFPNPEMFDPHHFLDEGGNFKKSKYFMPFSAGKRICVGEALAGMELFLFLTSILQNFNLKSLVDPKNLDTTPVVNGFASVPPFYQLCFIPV
Cytochrome P450 2D6 (Homo sapiens), sequence (P10635 whole entry, looked up): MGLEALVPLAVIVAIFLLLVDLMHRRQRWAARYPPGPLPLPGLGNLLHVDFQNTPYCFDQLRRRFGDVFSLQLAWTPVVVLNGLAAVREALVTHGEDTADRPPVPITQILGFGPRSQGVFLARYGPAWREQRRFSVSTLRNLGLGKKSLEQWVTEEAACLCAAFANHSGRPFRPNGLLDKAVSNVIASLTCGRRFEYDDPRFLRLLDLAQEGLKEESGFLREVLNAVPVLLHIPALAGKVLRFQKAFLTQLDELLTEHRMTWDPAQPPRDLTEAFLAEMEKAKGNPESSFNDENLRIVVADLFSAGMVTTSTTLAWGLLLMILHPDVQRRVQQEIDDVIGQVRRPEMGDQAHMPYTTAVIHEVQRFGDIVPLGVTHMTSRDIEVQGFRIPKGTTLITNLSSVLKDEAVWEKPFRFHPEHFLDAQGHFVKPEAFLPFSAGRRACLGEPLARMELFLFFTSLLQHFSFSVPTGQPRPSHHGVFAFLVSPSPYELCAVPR
Catechol O-methyltransferase (Homo sapiens), sequence (P21964 whole entry, looked up): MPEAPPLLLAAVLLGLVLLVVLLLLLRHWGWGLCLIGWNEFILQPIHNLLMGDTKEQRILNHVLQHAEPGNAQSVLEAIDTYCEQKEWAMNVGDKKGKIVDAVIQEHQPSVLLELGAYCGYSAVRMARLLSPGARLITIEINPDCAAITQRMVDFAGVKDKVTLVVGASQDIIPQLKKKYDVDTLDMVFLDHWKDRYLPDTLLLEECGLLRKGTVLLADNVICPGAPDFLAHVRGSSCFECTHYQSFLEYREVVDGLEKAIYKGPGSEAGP
Phenylethanolamine N-methyltransferase (Homo sapiens), sequence (P11086 whole entry, looked up): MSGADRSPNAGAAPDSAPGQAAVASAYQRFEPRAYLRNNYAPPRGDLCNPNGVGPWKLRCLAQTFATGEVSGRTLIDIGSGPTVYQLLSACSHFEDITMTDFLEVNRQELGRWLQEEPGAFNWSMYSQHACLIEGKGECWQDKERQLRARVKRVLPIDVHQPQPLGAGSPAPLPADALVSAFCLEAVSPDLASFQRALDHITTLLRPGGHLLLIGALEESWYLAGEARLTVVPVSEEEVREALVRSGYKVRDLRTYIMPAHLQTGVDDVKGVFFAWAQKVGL
Nicotinamide N-methyltransferase (Homo sapiens), sequence (P40261 whole entry, looked up): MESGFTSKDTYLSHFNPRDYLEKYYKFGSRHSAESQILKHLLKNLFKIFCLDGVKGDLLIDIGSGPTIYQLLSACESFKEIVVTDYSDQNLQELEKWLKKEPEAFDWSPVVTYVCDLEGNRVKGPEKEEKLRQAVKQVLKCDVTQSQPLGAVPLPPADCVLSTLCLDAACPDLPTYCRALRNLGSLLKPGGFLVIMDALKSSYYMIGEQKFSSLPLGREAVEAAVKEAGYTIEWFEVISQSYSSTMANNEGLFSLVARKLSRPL

COC1(C[S@@](=O)c2ccccc2)CCN(CCc2c[nH]c3ccc(F)cc23)CC1
active: Potency [2] 2390 nM
inactive: Potency [1] | Potency [3] | max response [4] 3.53% | max response [5] 6.86% | Potency [6] | Potency [7]

NCCCCCNC1(c2ccccc2)CCCCC1
inactive: Potency [1] | Potency [8] | outcome [4] | max response [5] -2.11% | outcome [9] | Potency [7]
active: Potency [2] 2130 nM

CC(O)(c1ccccc1)C(Cc1ccc(Cl)cc1)n1cncn1 (stereo unspecified)
inactive: outcome [4] | max response [5] -4.41% | outcome [9] | Potency [6] | Potency [7]

CCCN(CCC)CCc1ccc(OC)c(OCCc2ccccc2)c1
active: Potency [2] 213 nM
inactive: Potency [10] | Potency [1] | Potency [8] | max response [4] -13.9% | outcome [5] | Potency [6] | Potency [7]

O=C(C[C@@H]1NCCC[C@H]1O)Cn1cnc2ccccc2c1=O
active: Potency [1] 259 nM | Potency [11] 129 nM | Potency [12] 145 nM | Potency [4] 1300 nM | Potency [5] 259 nM | Potency [6] 1780 nM
inactive: Potency [8]

C[C@H]1CN(CC[C@H](O)C2CCCCC2)CC[C@@]1(C)c1cccc(O)c1
active: Potency [2] 5350 nM
inactive: Potency [1] | Potency [8] | max response [4] 3.77% | max response [5] -5.46% | Potency [6] | Potency [7]

CCC1CN2CCc3cc(OC)c(OC)cc3C2CC1CC1=NCCc2cc(O)c(OC)cc21 (stereo unspecified)
-6.53%: activity [15]
-9.58% [at 29.8 µM]: activity change, negative = inhibition [14]
-74.9%: activity [13]
-6.3%: activity [16]
inactive: Potency [1] | Potency [8] | Potency [11] | outcome [4] | max response [5] -7.09% | outcome [9] inactive [at 17.4 µM] | Potency [6] | Potency [7]

O=C(NCCN1CCC2(CC1)C(=O)NCN2c1cccc(F)c1)c1ccc(F)c(F)c1
inactive: Potency [8] | Potency [17] | Potency [6] | Potency [7]
active: Potency [11] 23000 nM | Potency [12] 14500 nM

Cc1ccccc1C1=CCN(C)CC1
inactive: Potency [1] | Potency [11] | Potency [12] | max response [18] -19.5% | max response [4] -6.61% | max response [5] 6.53% | Potency [6]

CC[C@@H]1/C=C/C=C/C[C@H](C)C(O)[C@](C)(O)C(=O)[C@H](C)C(O)[C@H](C)C(=O)[C@H](C)[C@@H](O)[C@H](C)/C=C/C(=O)O[C@H]2[C@@H](C)[C@@H](CC1)O[C@]1(O[C@H](C[C@H](C)O)[C@H](C)CC1=O)[C@@H]2C (stereo partly specified)
inactive: max response [4] -17.7%
active: Potency [11] 123 nM | Potency [12] 138 nM | Potency [18] 17.4 nM | Potency [5] 49.1 nM

O=C1Nc2ccc3ncsc3c2/C1=C/c1cnc[nH]1
-10%: activity [16]
-8.72%: activity [15]
-5.42%: activity change, negative = inhibition [14]
inactive: Potency [8]
active: Potency [1] 1640 nM | Potency [2] 1690 nM | Potency [11] 649 nM | Potency [12] 578 nM | Potency [18] 5170 nM | Potency [4] 4110 nM | Potency [5] 2310 nM | Potency [6] 22400 nM
-10.3%: activity [13]

C=C1C(=O)OC2/C=C(\COO)CC/C=C(\COC(C)=O)CC(OC(=O)C(C)CC)C12 (stereo unspecified)
active: Potency [11] 6320 nM | Potency [12] 3550 nM
inactive: Potency [8] | outcome [4] | outcome [9] inactive [at 17.4 µM] | Potency [6]

C[C@@H]1O[C@@H](O[C@H]2CC[C@@]3(C)C(CC[C@@H]4C3CC[C@]3(C)[C@@H](C5=CC(=O)OC5)CC[C@]43O)C2)[C@H](O)[C@H](O)[C@H]1O (stereo partly specified)
active: Potency [1] 709 nM | Potency [11] 200 nM | Potency [12] 632 nM | Potency [18] 632 nM | Potency [4] 2820 nM | Potency [5] 796 nM | Potency [7] 2000 nM
inactive: Potency [8]

C[C@H](Nc1ncnc2nc[nH]c12)c1nc2ccc(F)cc2c(=O)n1-c1ccccc1
inactive: Potency [8] | max response [5] -3.18% | Potency [6] | Potency [7]
active: Potency [2] 15100 nM

C[C@@H]1CCC2[C@@H](C)C(=O)OC3O[C@@]4(C)CCC1[C@]32OO4 (stereo partly specified)
inactive: Potency [1] | Potency [8] | max response [4] -1.21% | Potency [6] | Potency [7]

CO/C1=C\C(C)=C\[C@@H](C)[C@@H](O)[C@@H](C)C/C(C)=C/C=C/[C@H](OC)[C@@H]([C@@H](C)[C@@H](O)[C@H](C)[C@@]2(O)C[C@@H](O)[C@H](C)[C@@H](C(C)C)O2)OC1=O
active: Potency [1] 109 nM | Potency [11] 48.3 nM | Potency [12] 30.5 nM | Potency [6] 126 nM
inactive: Potency [8]

CO[C@@H]1[C@@H](O)[C@@H](O[C@H]2CC[C@]3(C=O)C4CC[C@]5(C)[C@@H](C6=CC(=O)OC6)CC[C@]5(O)[C@@H]4CC[C@H]3C2)O[C@@H](C)[C@H]1O[C@@H]1O[C@H](CO[C@@H]2O[C@H](CO)[C@@H](O)[C@H](O)[C@H]2O)[C@@H](O)[C@H](O)[C@H]1O (stereo partly specified)
active: Potency [1] 3480 nM | Potency [11] 2750 nM | Potency [12] 3460 nM
inactive: Potency [8] | max response [4] -22.5% | outcome [19] inactive [at 9.27 µM]

CCOC(=O)Nc1ccc(NCc2c(C)cc(C)cc2C)cc1N
inactive: Potency [8] | Potency [3] | Potency [17] | Potency [6] | Potency [7]
active: Potency [2] 2130 nM | Potency [11] 18300 nM | Potency [12] 9160 nM

NC(=O)[C@@H](CC1CC1)[C@@H](CCC(F)(F)F)C(=O)N[C@H]1N=C(c2ccccc2)c2cccc(F)c2NC1=O
inactive: Potency [1] | Potency [8] | Potency [2] | Potency [11] | Potency [12] | max response [18] 0.706% | max response [4] -25% | max response [5] 4.24% | Potency [6] | Potency [7]

CC[C@@H](C)[C@H]1C(=O)O[C@H](C(C)C)C(=O)N(C)[C@@H](C(C)C)C(=O)O[C@H](C(C)C)C(=O)N(C)[C@@H](C(C)C)C(=O)O[C@H](C(C)C)C(=O)N1C
active: Potency [1] 4320 nM | Potency [11] 2160 nM | Potency [12] 1530 nM
inactive: Potency [8]

CCOC(=O)c1ccc(-c2ccc(OC(=O)N(C)Cc3cccc(-c4ccncc4)c3)cc2)cc1
inactive: Potency [8] | Potency [11] | Potency [12] | max response [4] -8.03% | max response [5] 1.19% | Potency [6] | Potency [7]
active: Potency [2] 6740 nM | Potency [3] 952 nM | Potency [18] 9200 nM

CC(=O)NCCCOc1ccc(C(=O)N2CCC(N3C(=O)CCc4ccccc43)CC2)cc1
inactive: Potency [8] | Potency [2] | Potency [6] | Potency [7]

CC[C@@H]1C[C@H]2CC[C@H](O2)[C@H](C)C(=O)O[C@@H](C)C[C@@H]2CC[C@@H](O2)[C@@H](C)C(=O)O[C@H](C)C[C@H]2CC[C@H](O2)[C@H](C)C(=O)O[C@@H](C)C[C@@H]2CC[C@@H](O2)[C@@H](C)C(=O)O1
active: Potency [1] 1220 nM | Potency [11] 21.6 nM | Potency [12] 24.2 nM | Potency [4] 485 nM | Potency [6] 562 nM | Potency [7] 562 nM
